# Data from PubChem BioAssay AID376 (PDSP, 2006).
# In all, about 2,000 compounds went through this assay and about 250 (12%) were called active. The full list was thinned out, with actives kept by preference. Unmarked numbers belong to inactive results. Cut-off read from the data, not from the text of the source: active = hERG blockade below about -20% or above about 20%; inactive = in between.
# Biological target: Voltage-gated inwardly rectifying potassium channel KCNH2 (Homo sapiens) (UniProt Q12809)
# Test: modulators of KCNH2 ion channel function, cellular (AID 376);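 note: 0% = buffer alone and 100% = reference blocker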
# Conditions: hERG-expressing cells, channel activity single-concentration screen; concentration not given here
# Chain of Voltage-gated inwardly rectifying potassium channel KCNH2 (Homo sapiens) (Q12809 whole entry, looked up): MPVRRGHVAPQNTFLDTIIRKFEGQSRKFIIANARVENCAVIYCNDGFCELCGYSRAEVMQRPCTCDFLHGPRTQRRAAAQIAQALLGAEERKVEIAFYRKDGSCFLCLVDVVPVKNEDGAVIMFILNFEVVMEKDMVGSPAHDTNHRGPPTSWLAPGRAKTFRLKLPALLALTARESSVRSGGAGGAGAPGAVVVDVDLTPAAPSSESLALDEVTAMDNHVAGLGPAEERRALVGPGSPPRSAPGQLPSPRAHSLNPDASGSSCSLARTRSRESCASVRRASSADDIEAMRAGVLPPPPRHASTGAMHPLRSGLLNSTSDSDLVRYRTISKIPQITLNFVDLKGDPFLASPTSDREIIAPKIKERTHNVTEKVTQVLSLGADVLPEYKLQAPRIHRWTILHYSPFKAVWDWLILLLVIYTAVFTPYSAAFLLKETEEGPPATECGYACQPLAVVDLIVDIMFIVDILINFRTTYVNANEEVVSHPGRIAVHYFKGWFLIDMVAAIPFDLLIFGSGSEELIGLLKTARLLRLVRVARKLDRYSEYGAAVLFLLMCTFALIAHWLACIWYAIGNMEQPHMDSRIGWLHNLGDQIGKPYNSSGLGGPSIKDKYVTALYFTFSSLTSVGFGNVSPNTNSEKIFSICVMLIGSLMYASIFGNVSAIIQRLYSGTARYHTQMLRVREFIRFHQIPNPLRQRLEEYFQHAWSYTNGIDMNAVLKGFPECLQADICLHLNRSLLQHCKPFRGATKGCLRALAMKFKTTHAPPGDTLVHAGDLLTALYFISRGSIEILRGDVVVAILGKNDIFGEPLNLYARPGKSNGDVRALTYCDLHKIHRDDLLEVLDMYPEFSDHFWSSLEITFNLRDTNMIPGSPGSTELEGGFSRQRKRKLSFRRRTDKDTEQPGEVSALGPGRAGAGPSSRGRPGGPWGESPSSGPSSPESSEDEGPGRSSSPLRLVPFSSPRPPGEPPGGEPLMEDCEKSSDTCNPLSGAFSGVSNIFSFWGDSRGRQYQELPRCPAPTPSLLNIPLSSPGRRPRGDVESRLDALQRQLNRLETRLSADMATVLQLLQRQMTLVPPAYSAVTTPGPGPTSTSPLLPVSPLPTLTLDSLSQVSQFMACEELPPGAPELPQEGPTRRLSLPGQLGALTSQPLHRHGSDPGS
row,SMILES,hERG blockade
1,NC(N)=NN=Cc1ccc(O)c(C(=O)O)c1,7.85%
2,COc1ccc(C(O)c2ccccn2)cc1 (configuration not stated),3.46%
3,CCOC(=O)C(O)Cc1cnc2ccccc2n1 (configuration not stated),19.4%
4,CCC(=O)Nc1ncnc2ncn(C(=O)CC)c12,12.6%
5,CCC(C)(C)c1ccc(Oc2cccc(C(=O)O)c2)cc1,-10.7%
6,O=S(=O)(c1cnccc1N1CCN(CCO)CC1)N1CCCC1,-8.49%
7,Cc1n[nH]c2ccccc2c1=O,-1.27%
8,NC(CC1=CS(=O)(=O)c2ccc(Cl)cc21)C(=O)O (configuration not stated),0.214%
9,NC(N)=NC(CC(=O)O)c1ccccc1 (configuration not stated),10.4%
10,NCCNCC1CCNCC1,-1.79%
11,C[N+](C)([O-])Cc1cc(-c2ccccc2)ccc1O,-15.8%
12,COc1ccc(NC(=S)Nc2ccccc2)cc1,3.26%
13,O=C(O)C(Cc1cc(I)c(O)c(I)c1)C1CCCCC1 (configuration not stated),35.2% (active)
14,[Cu+2].[NH-]C(CC(=O)O)C(=O)O.[NH-]C(CC(=O)O)C(=O)O (configuration not stated),16.8%
15,CN1C2CCC1CC(OC(c1ccccc1)c1ccccc1)C2 (configuration not stated),44.2% (active)
16,O=C(O)CC(C(=O)O)C1c2ccccc2-c2ccccc21 (configuration not stated),14.3%
17,CN1CCCCC1CCN1c2ccccc2Sc2ccc(S(C)=O)cc21 (configuration not stated),16.5%
18,O=C(O)CCCSc1ccccc1,8.71%
19,O=C(O)CC(Cc1ccccc1Cl)C(=O)O (configuration not stated),9.3%
20,O=S(=O)(c1ccc(Br)cc1)N1CCN(S(=O)(=O)c2ccc(Br)cc2)CC1,11.5%
21,COc1ccc(C=C(C#N)C(N)=O)cc1OC,4.46%
22,Cn1c(=O)c2c(nc(NN=Cc3ccccc3C(=O)O)n2C)n(C)c1=O,-7%
23,Oc1ccc(Cl)cc1C=Nc1cnc2ccccc2c1,9.11%
24,O=C(O)C(=Cc1ccccc1)Cc1ccccc1,-1.14%
25,CC(CCC(C)=NO)=NO,-14.3%
26,O=C(O)C=CC(=O)Nc1ccccn1,5.5%

row,SMILES,hERG blockade
1,CC1=CC(=C(c2ccc(O)c(C)c2)c2ccccc2C(=O)O)C=CC1=O,30.9% (active)
2,Nc1ncnc2c1ncn2CCCCC(=O)O,-16.5%
3,CC1=NN(c2ccccc2)C(=O)C1N=Nc1ccc(S(N)(=O)=O)cc1 (configuration not stated),14.6%
4,CN(Cc1cc(C(C)(C)C)cc(Br)c1O)Cc1cc(C(C)(C)C)cc(Br)c1O,5.11%
5,NC(=O)C1CCCNC1 (configuration not stated),-2.06%
6,CC(CCC(=O)O)C1CCC2(C)C3C(=O)CC4C(C)(C)C(O)CCC4(C)C3C(=O)CC12C (configuration not stated),2.84%
7,CCOc1ccc2c(ccc(C=Cc3cc(C)c4cccnc4c3O)[n+]2C)c1,37% (active)
8,O=C(O)C1C2OC(C(Br)C2Br)C1C(=O)O (configuration not stated),-2.82%
9,Cc1ccnc(NS(=O)(=O)c2ccc(N=[N+]=[N-])cc2)n1,8.12%
10,Nc1nc(N)c(N=Nc2ccc(C(=O)O)c(O)c2)c(N)n1,12.4%
11,CC(=NO)c1ccc2cc(Br)c3ccccc3c2c1,61.6% (active)
12,CSc1ccc2c(c1)N(CCCN(C)C)c1ccccc1S2,90.6% (active)
13,NC(=O)NN=C1CCC(O)CC1CC(=O)O (configuration not stated),0.91%
14,O=c1[nH]c(=S)[nH]c2c1CN(CCCN1CCOCC1)CN2,3%
15,CC(C)CCNc1ncnc2[nH]ncc12,0.816%
16,Cc1nc2cccc([N+](=O)[O-])c2n1CCCN(C)C,3.79%
17,CC(CN(C)C)C(O)(c1ccccc1)c1ccccc1 (configuration not stated),7.73%
18,O=C(O)c1ccccc1C(=O)c1ccc2c(c1)Cc1ccccc1-2,-16.1%
19,Cc1[nH]c2c(C)ccc(C)c2c1CC(=O)O,-7.4%
20,NNC(=O)CCc1ccc2ccc3ccccc3c2c1,-44.7% (active)
21,OC1CC2CCC(C1)N2CCCN1c2ccccc2Sc2ccc(Cl)cc21 (configuration not stated),89.8% (active)
22,Clc1cc2c(c(CSC3=NCN(CC4CC4)CN3)c1)OCOC2,8.37%
23,C(=Nc1ccc2c(c1)Cc1ccccc1-2)c1ccccn1,-16.5%
24,N=C(c1ccc2ccccc2c1)c1ccccc1Cc1ccccc1,9.45%
25,CSC(=[SH+])[N-]N=C(c1ccccn1)c1ccccn1.[Cu][Br],3.34%
26,CC(=O)C(C)CCOC1(C)OCCC1C (configuration not stated),-22.8% (active)
